PostGolgi ctrl: yeast control strain growth, post-Golgi counter-screen. AID 738. efflux-deficient yeast background strain, growth absorbance A615, 16 h. hit rate 5% among 98,000. inhibition, % at 10 µM
CYP2C19 activ: increases human CYP2C19 enzyme activity | P33261 | recombinant CYP2C19, luciferin-H EGE luminescence; active compounds read high; 0 = fully inhibited enzyme, 1 = untreated enzyme | activation factor at 5 µM | 96,000 tested, under 10 active;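 active = activation factor of at least 2 at 5 µM in the primary screen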;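 note: 0 = wells with 2.5 mM tranylcypromine and 1 = vehicle-only wells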
Target sequence (P33261 whole entry, looked up): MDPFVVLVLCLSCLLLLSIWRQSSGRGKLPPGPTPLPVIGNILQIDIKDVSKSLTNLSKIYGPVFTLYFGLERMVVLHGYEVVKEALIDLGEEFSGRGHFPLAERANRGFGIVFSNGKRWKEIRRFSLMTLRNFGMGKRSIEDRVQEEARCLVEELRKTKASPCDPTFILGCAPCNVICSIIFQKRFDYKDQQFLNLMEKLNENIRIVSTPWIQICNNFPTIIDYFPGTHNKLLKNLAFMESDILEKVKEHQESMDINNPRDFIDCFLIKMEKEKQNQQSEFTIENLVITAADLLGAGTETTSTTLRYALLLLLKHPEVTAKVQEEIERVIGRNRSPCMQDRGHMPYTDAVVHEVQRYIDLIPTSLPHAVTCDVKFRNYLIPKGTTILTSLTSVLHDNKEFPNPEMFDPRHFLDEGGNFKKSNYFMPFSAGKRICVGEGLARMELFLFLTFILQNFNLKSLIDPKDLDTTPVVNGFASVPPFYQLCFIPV
CYP2C9 act: activators of human CYP2C9; P11712; recombinant CYP2C9, luciferin-H conversion, luminescence; active compounds read high; factor 1 = untreated enzyme, 0 = blocked; activation factor at 5 µM; hit rate 1.4% among 96,000; AID 1024;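 active = activation factor of 2 or more for CYP2C9 at a 5 µM dose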;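 note: 0 = sulfaphenazole-blocked wells and 1 = vehicle-only wells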
CYP2C19 inhib: blocks human cytochrome P450 2C19; P33261; CYP2C19 Supersomes, luciferin-H EGE luminescence, 30 min; inhibition, % at 5 µM; hit rate 21% among 96,000; AID 778;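 active = CYP2C19 inhibition above a set limit at 5 µM in the primary screen, cut at about 50% in these data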;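 note: plate controls were negative control wells for no effect and 2.5 mM tranylcypromine positive control for full effect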
CYP2C9 inhib: blocks human cytochrome P450 2C9 | CYP2C9 Supersomes, luciferin-H conversion, luminescence | hit rate 20% among 96,000 | inhibition, % at 5 µM;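 active = blocking of liver enzyme CYP2C9 beyond about 50% at 5 µM, limit read from the data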
PostGolgi yeast: growth inhibition of a yeast mutant, post-Golgi transport screen; hit rate 0.9% among 98,000; inhibition, % at 10 µM; post-Golgi transport phenotypic cell assay;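 note: yeast cells grown in 1536-well plates; yeast grown about 18 h at 30C before absorbance read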
An asterisk follows results filed as active; / = not tested or not shown. Compounds with a hit are over-represented: about 32% of the library has one in this group of screens. Cut-off read from the data, not from the text of the source, unless noted: active = inhibition above about 30%; inactive = the rest.

SMILES	PostGolgi ctrl	CYP2C19 activ	CYP2C9 act	CYP2C19 inhib	CYP2C9 inhib	PostGolgi yeast
CCOc1ccc(CC(C(N)=O)C(N)=O)cc1CN(C)C	-6	1.1	1.1	-11	-5	12
O=C(OCn1nnc2ccccc2c1=O)C1CCN(S(=O)(=O)c2cccs2)CC1	-3	/	/	/	/	-9
CCc1cccc(CC)c1NC(=O)CSc1nc2ccc(N3C(=O)C4C5C=CC(C5)C4C3=O)cc2s1 (configuration not stated)	30*	0.7	0.7	35	30	-12
COc1ccc(-c2noc(COc3ccc(C)c(C)c3)n2)cc1OC	0	0.3	0.6	73*	37	23
Cc1nc(C)c(C(=O)Nc2ccc(Oc3ccccc3)cc2)o1	1	0.9	0.8	13	17	-6
COC(=O)c1ccc(/C=N/NC(=O)CC(=O)NC(C)C)cc1	17	0.9	0.9	6	12	-6
CCCCn1nnnc1SCC(=O)Nc1ccc2c(c1)OCCO2	22	0.3	0.4	67*	59*	2
COc1ccccc1NC(=O)N1CCN(c2ccccn2)CC1	-4	0.7	1.8	25	-78	-4
COc1ccc(C)cc1NC(=O)CSc1nnc(-c2ccco2)n1N	4	1.1	1.2	-6	-17	1
CCOC(=O)c1ccccc1NC(=O)COC(=O)C1=COCCO1	20	0.9	0.3	15	68*	8
O=C(CCC1COc2ccccc2O1)NCc1ccccc1 (configuration not stated)	-5	0.4	0.7	59*	32	-3
O=C(NCCc1ccccc1)NC1CCCCC1	11	0.4	0.8	59*	16	-3
Cc1cc(Nc2ccc(Cl)cc2)n(-c2cccc(Cl)c2)n1	19	0	0	99*	98*	0
CNC(=O)c1ccccc1NC(=O)c1ccc(C)c(S(=O)(=O)N2CCCCC2)c1	14	0.3	0.4	70*	62*	-2
O=C(COC(=O)C1CC2C=CC1C2)Nc1ccc2c(c1)OC(F)(F)O2 (configuration not stated)	-6	/	/	/	/	-10
Cc1cc2c(=O)n(Cc3ccco3)c(SCC(=O)N3CCCc4ccccc43)nc2s1	32*	0.7	0.1	32	90*	4
O=C(Nc1ccccc1)c1ccc(S(=O)(=O)NCc2ccco2)cc1	10	1.1	1.1	-14	-9	-11
CCOC(=O)C(/C=C(\C#N)C(=O)OCC)=C(/N)N1CCN(c2c(C)cccc2C)CC1	10	0.8	1.1	16	-10	9
O=C1Nc2cc(S(=O)(=O)N3CCCC3)ccc2N2CCCC12 (configuration not stated)	4	0.9	0.6	14	38	4
Cc1c(NCc2cc(Cl)cc(Cl)c2O)c(=O)n(-c2ccccc2)n1C	21	0.3	0.1	73*	85*	10
N#Cc1c(NC(=O)CSc2nnc(-c3ccco3)n2-c2ccccc2)sc2c1CCC2	15	0.9	0.7	9	30	-8
COc1ccc(C2/C(=C(\O)c3cc(C)ccc3C)C(=O)C(=O)N2CCN(C)C)cc1OC (configuration not stated)	17	1	0.7	-4	33	-2
Cc1ccc(-n2nnc3c(=O)n(CC(=O)NCC4CCCO4)cnc32)cc1 (configuration not stated)	3	1.1	1.3	-10	-26	-2
CN(CC(=O)Nc1ccncc1)S(=O)(=O)c1ccc(Br)cc1	4	0	0.2	100*	77*	4
CC(C)c1ccc2nc3sc(C(=O)N4CCc5ccccc5C4)c(N)c3cc2c1	3	0.9	0.5	9	51*	0
SMILES	PostGolgi ctrl	CYP2C19 activ	CYP2C9 act	CYP2C19 inhib	CYP2C9 inhib	PostGolgi yeast
CC(=O)c1cccc(S(=O)(=O)N(Cc2cc3cc4c(cc3[nH]c2=O)OCCO4)CC2CCCO2)c1 (configuration not stated)	6	0.7	0.7	27	30	4
CCCC1(C(=O)OCC)NC(c2cc(OC)c(OC)c(OC)c2)C2C(=O)N(CC)C(=O)C21 (configuration not stated)	-7	1	0.9	4	13	4
CCC(C)NC(=O)CCNS(=O)(=O)c1ccc(Br)cc1 (configuration not stated)	-2	0.5	2.2*	49	-116	3
CCn1c(SCC(=O)c2[nH]c(C)c(C(C)=O)c2C)nnc1-c1ccccc1	1	0.2	0.7	77*	27	9
O=S(=O)(NCCSc1ccccc1)c1ccc(F)cc1	19	0.6	0.9	40	13	8
CS(=O)(=O)N1CCCC(C(=O)NCc2ccccc2Cl)C1 (configuration not stated)	-10	0.8	1	19	-1	29
COc1ccc(N(CC(=O)N2CCc3ccccc32)S(=O)(=O)c2c(C)nn(C)c2C)cc1	11	0.7	0.4	26	60*	-6
Cc1onc(C(=O)/C=C/N(C)C)c1C(=O)Nc1nccs1	-4	0.9	0.9	9	13	4
O=C(CSc1nc(-c2ccc(F)cc2)cs1)N1CCOCC1	9	0.3	2.1*	69*	-110	1
Nn1c(SCc2ccccc2)nnc1-c1ccco1	5	0.9	1.1	13	-11	-1
COc1cc(C(=O)N2CCC(NC(=O)C(Cc3ccc(C(C)C)cc3)NC(C)=O)CC2)cc(OC)c1OC (configuration not stated)	4	0.9	1	13	3	5
Cc1nccn1Cc1cccc2ccccc12	4	0.5	0.7	51*	27	7
COC(=O)c1ccc(C(=O)OC)c(NC(=O)CSCc2ccccc2Br)c1	-3	1	1.1	1	-6	-6
Cn1nc(C(F)(F)F)cc1C(=O)NC1CCCCCC1	12	0.5	0.8	50	17	-1
Cn1c(=O)c2cc(S(=O)(=O)NC(C(=O)N3CCCCCC3)c3ccccc3)ccc2n(C)c1=O (configuration not stated)	4	0.5	0.6	47	41	-1
CCN(CC)c1ccc(/C=C2/C(=O)N(c3ccc([N+](=O)[O-])cc3)N=C2N2CCOCC2)cc1	34*	1	1	-3	0	-2
COC(=O)CCCC(=O)Nc1ccc(Cl)c(Cl)c1	15	/	/	/	/	3
O=C1CC(NCCC2=CCCCC2)C(=O)N1c1cccc(Cl)c1Cl (configuration not stated)	12	0.8	0.6	20	38	6
CCCC(=O)Nc1nc(C)c(-c2csc(Nc3ccc(Cl)cc3)n2)s1	56*	0.5	0.7	54*	31	23
O=C1C(NS(=O)(=O)c2cccs2)=C(N2CCN(c3cccc(Cl)c3)CC2)C(=O)c2ccccc21	19	0.5	0.2	51*	78*	9
CCOCCCNC(=O)C(Cc1ccccc1)NC(=O)c1ccco1 (configuration not stated)	1	0.8	0.8	18	20	-1
O=S1(=O)Nc2c(ccc3cccnc23)-c2ccccc21	72*	1	0.4	4	65*	85*
COc1ccc2[nH]c(=O)c(CN(Cc3ccc4c(c3)OCO4)C(C)=O)cc2c1	-4	1	1.2	4	-19	0
C=CCNc1oc(Cc2cccc3ccccc23)nc1C#N	19	0	0.4	100*	65*	-15

Screening data from PubChem.
